Experiments:
Assay in all cases: DAPPL (digital affinity profiling via proximity ligation, sequencing); 10 mM Tris-HCl pH 7.5, 50 mM NaCl, 1 mM DTT, 4% glycerol, room temperature, 30 min; GST-TFs on glutathione beads, 16-mer random dsDNA library, 0.1% formaldehyde crosslink after washing; high values mean tight binding
Settings in all cases: protein: recombinant; tags: N-terminal GST; dsDNA, one strand shown
FLI1 = biological target: T1, FLI1 (Homo sapiens, UniProt Q01543 1-452)
T1 sequence: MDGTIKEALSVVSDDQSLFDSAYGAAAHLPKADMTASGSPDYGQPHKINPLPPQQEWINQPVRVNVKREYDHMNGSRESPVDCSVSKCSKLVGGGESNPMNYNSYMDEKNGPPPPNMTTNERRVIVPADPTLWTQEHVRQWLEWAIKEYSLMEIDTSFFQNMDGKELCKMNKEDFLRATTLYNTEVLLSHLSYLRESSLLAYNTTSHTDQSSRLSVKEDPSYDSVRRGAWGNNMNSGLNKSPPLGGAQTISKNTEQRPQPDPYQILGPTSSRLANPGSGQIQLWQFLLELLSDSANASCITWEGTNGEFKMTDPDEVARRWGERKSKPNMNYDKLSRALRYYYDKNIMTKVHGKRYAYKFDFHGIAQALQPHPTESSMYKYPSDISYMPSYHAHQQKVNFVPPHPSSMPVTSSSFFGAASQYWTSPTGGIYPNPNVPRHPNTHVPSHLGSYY
In short: (§1)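 Binding signal is defined as a hexamer's read frequency for one factor over its frequency for the tag-only sample. To obtain reads, GST-fused human transcription factors were expressed in yeast, captured on glutathione beads, barcoded with DNA and pooled with that sample. Pools met 200 nmole of a 16-mer random double-stranded DNA library in Tris/NaCl/DTT/glycerol buffer for 30 min at room temperature before washing, 0.1% formaldehyde crosslinking, proximity ligation (BsaI/T4 ligase, 1 h, 37 °C), PCR and Illumina NextSeq500 sequencing.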

ELK1 = biological target: T2, ELK1 (Homo sapiens, UniProt P19419 1-428)
T2 sequence: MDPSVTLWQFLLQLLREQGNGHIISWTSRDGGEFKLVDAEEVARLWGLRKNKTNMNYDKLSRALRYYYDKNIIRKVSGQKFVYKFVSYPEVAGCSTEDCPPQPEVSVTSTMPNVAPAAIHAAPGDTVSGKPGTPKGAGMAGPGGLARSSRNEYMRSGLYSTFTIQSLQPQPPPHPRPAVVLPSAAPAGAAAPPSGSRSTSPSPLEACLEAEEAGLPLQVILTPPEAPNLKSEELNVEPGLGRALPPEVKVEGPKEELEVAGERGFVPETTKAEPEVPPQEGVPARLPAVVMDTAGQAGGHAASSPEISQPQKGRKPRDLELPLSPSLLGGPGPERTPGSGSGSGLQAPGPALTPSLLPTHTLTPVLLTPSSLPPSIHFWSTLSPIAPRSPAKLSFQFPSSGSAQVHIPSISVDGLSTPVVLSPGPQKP
In short: as §1

GABPA = biological target: T3, GABPA (Homo sapiens, UniProt Q06546 1-454)
T3 sequence: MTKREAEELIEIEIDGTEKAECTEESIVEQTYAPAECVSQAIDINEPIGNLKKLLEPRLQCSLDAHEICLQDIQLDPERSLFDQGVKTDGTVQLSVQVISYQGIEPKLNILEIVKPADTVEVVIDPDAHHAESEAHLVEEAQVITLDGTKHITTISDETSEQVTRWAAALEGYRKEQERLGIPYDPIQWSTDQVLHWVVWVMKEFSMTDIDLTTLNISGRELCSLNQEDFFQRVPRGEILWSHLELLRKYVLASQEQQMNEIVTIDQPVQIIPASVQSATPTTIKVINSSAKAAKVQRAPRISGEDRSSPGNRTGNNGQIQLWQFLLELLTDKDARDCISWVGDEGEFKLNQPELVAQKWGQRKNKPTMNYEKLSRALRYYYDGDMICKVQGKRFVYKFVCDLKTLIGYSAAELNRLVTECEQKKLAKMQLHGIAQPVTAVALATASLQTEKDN
In short: as §1

ERG = biological target: T4, ERG (Homo sapiens, UniProt P11308 1-479)
T4 sequence: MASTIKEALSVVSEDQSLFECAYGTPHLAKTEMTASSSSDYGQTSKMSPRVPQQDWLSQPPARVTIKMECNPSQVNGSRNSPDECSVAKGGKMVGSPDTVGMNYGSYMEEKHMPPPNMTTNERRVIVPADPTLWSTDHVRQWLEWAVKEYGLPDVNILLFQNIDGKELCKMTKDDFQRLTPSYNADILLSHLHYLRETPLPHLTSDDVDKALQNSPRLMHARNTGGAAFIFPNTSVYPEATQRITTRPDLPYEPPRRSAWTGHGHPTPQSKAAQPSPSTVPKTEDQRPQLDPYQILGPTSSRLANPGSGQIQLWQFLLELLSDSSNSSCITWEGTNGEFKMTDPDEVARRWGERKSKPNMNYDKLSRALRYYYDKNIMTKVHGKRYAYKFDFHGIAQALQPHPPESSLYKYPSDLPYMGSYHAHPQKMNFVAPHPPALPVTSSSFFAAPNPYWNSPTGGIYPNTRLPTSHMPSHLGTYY
In short: as §1

ELF1 = ELF1 (Homo sapiens, UniProt P32519 1-619)
In short: as §1

EHF = biological target: T5, EHF (Homo sapiens, UniProt Q9NZC4 1-300)
T5 sequence: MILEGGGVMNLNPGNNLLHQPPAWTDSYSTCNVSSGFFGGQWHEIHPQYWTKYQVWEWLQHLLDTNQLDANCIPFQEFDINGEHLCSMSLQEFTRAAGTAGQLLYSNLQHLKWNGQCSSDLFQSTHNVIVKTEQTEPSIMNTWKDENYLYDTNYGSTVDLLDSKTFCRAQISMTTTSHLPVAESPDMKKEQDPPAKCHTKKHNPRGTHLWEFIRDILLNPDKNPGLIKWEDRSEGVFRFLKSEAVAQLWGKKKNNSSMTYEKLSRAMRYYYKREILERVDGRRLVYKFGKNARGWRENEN
In short: as §1

SPI1 = SPI1 (Homo sapiens, UniProt P17947 1-270)
In short: as §1

SPIB = SPIB (Homo sapiens, UniProt Q01892 1-262)
In short: as §1

ELK3 = biological target: T6, ELK3 (Homo sapiens, UniProt P41970 1-407)
T6 sequence: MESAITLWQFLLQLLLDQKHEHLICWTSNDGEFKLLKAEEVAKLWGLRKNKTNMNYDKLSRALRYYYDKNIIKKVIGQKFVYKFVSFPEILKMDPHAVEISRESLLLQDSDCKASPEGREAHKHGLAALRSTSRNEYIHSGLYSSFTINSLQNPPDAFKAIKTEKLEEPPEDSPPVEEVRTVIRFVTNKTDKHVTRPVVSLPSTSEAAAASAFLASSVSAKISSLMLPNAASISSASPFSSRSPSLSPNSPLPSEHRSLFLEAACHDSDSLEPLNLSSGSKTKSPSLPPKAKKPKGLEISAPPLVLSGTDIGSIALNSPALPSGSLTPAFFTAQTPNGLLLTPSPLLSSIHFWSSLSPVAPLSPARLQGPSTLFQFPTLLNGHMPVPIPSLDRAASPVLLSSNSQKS
In short: as §1

Chain of ELF1 (P32519 whole entry): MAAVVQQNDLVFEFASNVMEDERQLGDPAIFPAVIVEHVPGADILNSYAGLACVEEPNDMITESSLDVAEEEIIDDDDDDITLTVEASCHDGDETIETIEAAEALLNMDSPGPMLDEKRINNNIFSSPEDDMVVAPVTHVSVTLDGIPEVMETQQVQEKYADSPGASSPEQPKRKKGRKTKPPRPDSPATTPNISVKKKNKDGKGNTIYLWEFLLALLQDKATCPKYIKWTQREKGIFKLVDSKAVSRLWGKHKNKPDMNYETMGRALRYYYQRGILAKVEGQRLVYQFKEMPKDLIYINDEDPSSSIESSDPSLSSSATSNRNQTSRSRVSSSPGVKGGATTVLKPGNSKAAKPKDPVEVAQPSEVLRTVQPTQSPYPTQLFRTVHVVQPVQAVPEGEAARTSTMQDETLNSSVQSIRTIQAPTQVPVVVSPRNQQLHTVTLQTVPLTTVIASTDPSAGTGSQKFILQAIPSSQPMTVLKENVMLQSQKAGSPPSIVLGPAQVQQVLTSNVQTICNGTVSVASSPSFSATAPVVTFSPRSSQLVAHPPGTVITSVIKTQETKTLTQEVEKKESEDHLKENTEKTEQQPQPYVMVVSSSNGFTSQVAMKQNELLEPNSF
Chain of SPIB (Q01892 whole entry): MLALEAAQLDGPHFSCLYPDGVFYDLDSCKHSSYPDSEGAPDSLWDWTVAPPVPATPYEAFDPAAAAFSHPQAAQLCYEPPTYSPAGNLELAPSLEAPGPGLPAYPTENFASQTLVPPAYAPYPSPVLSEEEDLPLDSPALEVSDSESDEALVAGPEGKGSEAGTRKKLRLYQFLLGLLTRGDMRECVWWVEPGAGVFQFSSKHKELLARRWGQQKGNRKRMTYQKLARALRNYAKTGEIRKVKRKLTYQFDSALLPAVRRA

Q: Which results are given for GACCTT?
A: binding signal (FLI1): 1.65 fold enrichment (6-mer frequency, TF over GST control); binding signal (ELK1): 1.68 fold enrichment (6-mer frequency, TF over GST control); binding signal (GABPA): 1.65 fold enrichment (6-mer frequency, TF over GST control); binding signal (ERG): 1.46 fold enrichment (6-mer frequency, TF over GST control); binding signal (ELF1): 1.58 fold enrichment (6-mer frequency, TF over GST control); binding signal (EHF): 1.46 fold enrichment (6-mer frequency, TF over GST control); binding signal (SPI1): 1.47 fold enrichment (6-mer frequency, TF over GST control); binding signal (SPIB): 1.51 fold enrichment (6-mer frequency, TF over GST control); binding signal (ELK3): 1.55 fold enrichment (6-mer frequency, TF over GST control)

Source: PMC7862700, “An all-to-all approach to the identification of sequence-specific readers for epigenetic DNA modifications on cytosine”
